# Experimental data published in PubChem BioAssay.
# Active and inactive are the calls of the source. Unless noted, no rule for the calls is given here.
# Tests used:
# [1] = compounds binding Alexa647 anti-His antibody – biochemical, small-molecule microarray, 635 nm fluorescence, artefact control for SMM control protein annotation, primary screen (AID 1128); conditions: higher = more signal;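 also: score merges feature fluorescence with signal-to-noise for each printed compound spot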
# [2] = tested on: Human papillomavirus type 1a E7 protein (residues 1-88); experiment: HPV1a E7 small-molecule binders, primary screen, biochemical, small-molecule microarray, residues 1-88, 635 nm (AID 1129); conditions: small-molecule microarray binding, fluorescence 635 nm; higher = more signal
# [3] = target: Focal adhesion kinase 1 (Homo sapiens) (UniProt Q05397); experiment: PTK2 protein binding on printed compound slides – biochemical, small-molecule microarray, 635/667 nm fluorescence, BSA, DTT, primary screen (AID 1130); conditions: 635 nm fluorescence, higher = more signal;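 also: composite of spot emission at 667 nm and signal to noise over triplicate slides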
# Chain of Focal adhesion kinase 1 (Homo sapiens) (Q05397 whole entry, looked up): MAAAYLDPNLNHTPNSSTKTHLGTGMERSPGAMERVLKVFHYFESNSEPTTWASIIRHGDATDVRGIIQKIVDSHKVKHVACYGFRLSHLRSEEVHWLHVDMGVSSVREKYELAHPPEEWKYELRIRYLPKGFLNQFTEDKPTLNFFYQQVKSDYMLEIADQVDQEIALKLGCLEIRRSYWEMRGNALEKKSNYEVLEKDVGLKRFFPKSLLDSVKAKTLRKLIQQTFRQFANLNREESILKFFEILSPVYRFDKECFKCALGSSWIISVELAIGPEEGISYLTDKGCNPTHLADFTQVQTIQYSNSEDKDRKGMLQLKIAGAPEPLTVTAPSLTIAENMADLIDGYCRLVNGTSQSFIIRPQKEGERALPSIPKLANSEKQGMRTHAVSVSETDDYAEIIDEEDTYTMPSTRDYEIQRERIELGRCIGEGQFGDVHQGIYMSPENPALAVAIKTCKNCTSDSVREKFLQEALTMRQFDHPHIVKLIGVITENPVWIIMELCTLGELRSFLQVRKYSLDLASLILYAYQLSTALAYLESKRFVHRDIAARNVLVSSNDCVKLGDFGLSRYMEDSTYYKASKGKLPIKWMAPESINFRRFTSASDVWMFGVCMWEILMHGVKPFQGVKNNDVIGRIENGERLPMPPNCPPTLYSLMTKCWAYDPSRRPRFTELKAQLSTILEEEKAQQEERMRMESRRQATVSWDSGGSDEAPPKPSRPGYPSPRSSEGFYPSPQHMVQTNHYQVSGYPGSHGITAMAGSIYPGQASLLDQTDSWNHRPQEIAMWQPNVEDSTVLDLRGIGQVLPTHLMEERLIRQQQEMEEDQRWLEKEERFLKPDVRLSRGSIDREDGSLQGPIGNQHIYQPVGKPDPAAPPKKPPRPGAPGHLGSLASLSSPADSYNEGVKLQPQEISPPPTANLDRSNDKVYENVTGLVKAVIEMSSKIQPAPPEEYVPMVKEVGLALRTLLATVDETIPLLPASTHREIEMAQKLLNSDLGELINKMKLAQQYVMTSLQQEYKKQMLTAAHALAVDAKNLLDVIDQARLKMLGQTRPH
# [4] = tested on: Fibrinogen (Alexa647-labelled); experiment: Alexa647-fibrinogen binding to printed small molecules – biochemical, small-molecule microarray, 635/667 nm fluorescence, artefact control for SMM control-protein annotation, profiling panel (AID 1131); conditions: fibrinogen-A647 binding fluorescence, higher = more signal;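 also: z-score merges 667 nm fluorescence with per-spot signal-to-noise over triplicate slides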
# [5] = target: Follistatin (Homo sapiens) (UniProt P19883); experiment: FST protein binding to printed compounds – biochemical, small-molecule microarray, 635/667 nm fluorescence, primary screen (AID 1132); conditions: 635 nm fluorescence, higher = more signal
# Chain of Follistatin (Homo sapiens) (P19883 whole entry, looked up): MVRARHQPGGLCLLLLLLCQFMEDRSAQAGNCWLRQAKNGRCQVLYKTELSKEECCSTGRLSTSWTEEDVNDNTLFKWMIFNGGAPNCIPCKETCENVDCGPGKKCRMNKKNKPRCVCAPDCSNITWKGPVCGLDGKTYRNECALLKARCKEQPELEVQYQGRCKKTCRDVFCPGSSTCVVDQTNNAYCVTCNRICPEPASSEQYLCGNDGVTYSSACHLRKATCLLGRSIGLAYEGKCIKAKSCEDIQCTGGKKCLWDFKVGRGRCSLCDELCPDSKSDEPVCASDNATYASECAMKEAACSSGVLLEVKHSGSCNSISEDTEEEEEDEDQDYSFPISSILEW
# [6] = target: Fibroblast growth factor 2 (Homo sapiens) (UniProt P09038); experiment: basic fibroblast growth factor binding to printed compounds – biochemical, small-molecule microarray, 635/667 nm fluorescence, primary screen (AID 1133); conditions: FGF2, fluorescence 635/667, higher = more signal
# Chain of Fibroblast growth factor 2 (Homo sapiens) (P09038 whole entry, looked up): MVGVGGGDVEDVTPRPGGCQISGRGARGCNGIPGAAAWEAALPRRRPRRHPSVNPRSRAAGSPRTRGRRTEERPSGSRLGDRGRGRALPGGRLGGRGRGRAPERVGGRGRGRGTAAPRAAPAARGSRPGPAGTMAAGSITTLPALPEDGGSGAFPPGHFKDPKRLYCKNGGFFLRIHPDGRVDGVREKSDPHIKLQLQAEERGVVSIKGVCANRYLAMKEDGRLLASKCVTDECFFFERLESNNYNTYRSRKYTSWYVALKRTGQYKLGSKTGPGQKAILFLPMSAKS
# [7] = JC-1 mitochondrial potential readout, lung cancer cells – cell-based, A549, JC-1 fluorescence, basal, 24 h, 100 nL, profiling panel (AID 1138); conditions: higher = more signal;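 also: A549 lung adenocarcinoma cells under basal conditions with no added stimulus; test concentration not given here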
# Lefty1 = Lefty1 protein binding to printed compounds – biochemical, small-molecule microarray, 635/667 nm fluorescence, primary screen (AID 1139); conditions: fluorescence 635/667, higher = more signal
# [8] = tested on: wheat germ agglutinin (Triticum aestivum), Alexa647-labelled; experiment: Alexa647-WGA lectin binding to printed small molecules – biochemical, small-molecule microarray, 635/667 nm fluorescence, artefact control for SMM control-protein annotation, profiling panel (AID 1140); conditions: WGA-A647 binding, 635 nm fluorescence, higher = more signal;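 also: score merges 667 nm feature emission with signal to noise over triplicate slides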
# [9] = target: Luciferin 4-monooxygenase (Photinus pyralis) (UniProt P08659); experiment: inhibition of purified Photinus pyralis luciferase – biochemical, luminescence, purified enzyme, 2006 set, primary screen (AID 1141); conditions: purified firefly luciferase, SteadyGlo luminescence, 30 min; higher = more signal, called active from +8 up or from −8 down;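 also: cell-free assay with purified firefly luciferase at 100 ng per well in PBS; test concentration not given here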
# Chain of Luciferin 4-monooxygenase (Photinus pyralis) (P08659 whole entry, looked up): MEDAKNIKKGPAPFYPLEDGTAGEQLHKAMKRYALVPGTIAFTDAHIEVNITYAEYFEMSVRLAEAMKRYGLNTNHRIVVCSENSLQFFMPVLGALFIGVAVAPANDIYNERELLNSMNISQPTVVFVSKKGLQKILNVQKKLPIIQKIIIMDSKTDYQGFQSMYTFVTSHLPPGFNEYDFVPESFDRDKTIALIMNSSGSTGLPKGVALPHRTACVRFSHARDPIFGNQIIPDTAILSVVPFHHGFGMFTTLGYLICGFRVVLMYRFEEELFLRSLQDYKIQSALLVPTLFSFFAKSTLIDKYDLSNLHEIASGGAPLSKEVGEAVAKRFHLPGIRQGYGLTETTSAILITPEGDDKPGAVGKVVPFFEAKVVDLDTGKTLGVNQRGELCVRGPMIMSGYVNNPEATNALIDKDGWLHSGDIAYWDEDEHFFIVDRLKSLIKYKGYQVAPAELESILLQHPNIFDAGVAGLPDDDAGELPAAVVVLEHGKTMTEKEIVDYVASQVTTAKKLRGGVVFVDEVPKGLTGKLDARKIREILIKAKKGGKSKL
# [10] = tested on: Wnt5a (protein binding on small-molecule microarray); experiment: small molecules binding Wnt5a protein – biophysical, small-molecule microarray, 635/667 nm fluorescence, primary screen (AID 1142); conditions: 635 nm fluorescence, higher = more signal;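 also: fluorescence read at 667 nm with signal to noise per printed feature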
# [11] = ATP-based viability of Huh7 replicon cells – cell-based, CellTiter-Glo luminescence, basal, 48 h, cytotoxicity control for HCV replication inhibitor project, primary screen (AID 1143); conditions: higher = more signal, called active from +8 up or from −8 down;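 also: Huh7 hepatoma cells carrying a hepatitis C replication reporter with no stimulus; test concentration not given here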
# [12] = Pseudomonas biofilm growth suppression – PAO1 strain, BacTiter-Glo luminescence, LB-PBS, primary screen (AID 1144); conditions: P. aeruginosa PAO1 biofilm, 12 h, higher = more signal
# [13] = basal CRE-LacZ reporter activity in PC12 – cell-based, unstimulated, primary screen (AID 1145); conditions: no forskolin, luminescence, 4.5 h, higher = more signal, called active from +8 up or from −8 down
# [14] = forskolin-driven CRE-LacZ activity in PC12 – cell-based, CRE-LacZ reporter, forskolin-stimulated, primary screen (AID 1146); conditions: luminescence, 4.5 h, higher = more signal, called active from +8 up or from −8 down;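 also: PC12 cells with 6xCRE LacZ reporter stimulated by forskolin 10 µM; beta-galactosidase reporter signal reflecting CREB driven transcription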
# [15] = target: Streptavidin (Streptomyces avidinii) (UniProt P22629); experiment: compounds binding control protein streptavidin – biophysical, small-molecule microarray, 635/667 nm fluorescence, artefact control for SMM compound annotation, primary screen (AID 1147); conditions: higher = more signal;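 also: signal reflects streptavidin binding to arrayed compounds as a control protein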
# Chain of Streptavidin (Streptomyces avidinii) (P22629 whole entry, looked up): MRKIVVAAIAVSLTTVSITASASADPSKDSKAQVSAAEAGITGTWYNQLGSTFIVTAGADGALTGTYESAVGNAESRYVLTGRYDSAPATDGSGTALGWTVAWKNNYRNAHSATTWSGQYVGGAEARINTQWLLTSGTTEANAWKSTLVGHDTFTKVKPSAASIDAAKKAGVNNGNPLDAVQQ
# [16] = probe aInhba binding on compound microarray – biochemical, small-molecule microarray, 635/667 nm fluorescence, primary screen (AID 1148); conditions: higher = more signal;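 also: score merges 667nm spot fluorescence with signal-to-noise for antibody binding to printed compounds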
# Torsin-1A (Homo sapiens) [17] = target: Torsin-1A (Homo sapiens) (UniProt O14656); experiment: TOR1A wild-type binding on microarray – cell lysate, small-molecule microarray, lysate, 635/667 nm, primary screen (AID 1149); conditions: COS7 hTOR1A-WT lysate, 635 nm fluorescence, higher = more signal
# Chain of Torsin-1A (Homo sapiens) (O14656 whole entry, looked up): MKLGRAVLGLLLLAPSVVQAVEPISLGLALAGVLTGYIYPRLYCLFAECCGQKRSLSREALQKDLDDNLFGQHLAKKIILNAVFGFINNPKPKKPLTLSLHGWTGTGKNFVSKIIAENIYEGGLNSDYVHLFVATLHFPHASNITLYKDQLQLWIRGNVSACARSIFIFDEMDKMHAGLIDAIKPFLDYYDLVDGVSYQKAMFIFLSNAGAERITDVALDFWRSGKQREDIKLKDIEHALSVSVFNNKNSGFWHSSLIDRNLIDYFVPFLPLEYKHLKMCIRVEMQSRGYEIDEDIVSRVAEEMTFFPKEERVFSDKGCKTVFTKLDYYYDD
# Torsin-1A (Homo sapiens) [18] = target: Torsin-1A (Homo sapiens) (UniProt O14656); experiment: torsin A mutant lysate binding on microarrays – cell lysate, small-molecule microarray, COS7 lysate, 635/667 nm fluorescence, primary screen (AID 1150); conditions: COS7 hTOR1A mutant lysate, 635 nm fluorescence, higher = more signal;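 also: score pools 667 nm emission and signal to noise measuring lysate protein binding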
# [19] = tested on: Sonic hedgehog protein (Shh); experiment: Sonic hedgehog microarray binding compounds – biochemical, small-molecule microarray, 635/667 nm fluorescence, primary screen (AID 1151); conditions: 635 nm fluorescence, higher = more signal;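 also: Shh protein binding to compounds spotted on small-molecule microarray slides; score combines spot fluorescence intensity with signal-to-noise across triplicate slides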
Structure (SMILES),composite z-score [1],composite z-score [2],composite z-score [3],composite z-score [4],composite z-score [5],composite z-score [6],z-score [7],composite z-score (Lefty1),composite z-score [8],z-score [9],composite z-score [10],z-score [11],z-score [12],z-score [13],z-score [14],composite z-score [15],composite z-score [16],composite z-score (Torsin-1A (Homo sapiens) [17]),composite z-score (Torsin-1A (Homo sapiens) [18]),composite z-score [19]
CC(C)CON=C1C[C@@H](O)[C@@H](O)[C@@H]2[C@@H]3C(=O)N(C4CCCCC4)C(=O)[C@@H]3CC[C@H]12,0.55,0.666,0.005,0.657,0.346,0.781,0.246,0.837,0.812,-0.266 (inactive),0.298,0.0498 (inactive),-0.52 (inactive),1.7 (inactive),-0.061 (inactive),0.451,0.125,0.792,0.375,0.72
Cc1ccc(S(=O)(=O)NC(CCc2ccccc2)CC(=O)C(C)(C)C)cc1 (stereo not given),0.569,0.7,0.0786,0.821,0.615,0.939,-0.124,0.625,0.693,0.74 (inactive),0.375,-0.482 (inactive),1.1 (inactive),0.2 (inactive),-0.37 (inactive),0.191,-0.0986,0.511,0.0204,0.71
C#CCCCON=C1C[C@@H](O)[C@@H](O)[C@@H]2[C@@H]3C(=O)N(c4ccc(F)cc4F)C(=O)[C@@H]3CC[C@@H]12,-0.0071,0.111,0.131,0.265,0.141,0.474,-0.633,0.322,0.238,1.04 (inactive),0.09,-0.459 (inactive),0.589 (inactive),-0.564 (inactive),-0.392 (inactive),-0.091,-0.213,0.061,0.0576,0.351
COC(=O)[C@@H]1CC[C@H](C)[C@@H](c2ccc(C)cc2)N1C(=O)c1ccc(C=NOCC[C@@H]2C=C[C@H](OC(C)=O)[C@@H](COC(C)=O)O2)cc1,2.68,0.895,-0.125,0.316,0.47,0.614,-0.512,0.605,0.175,0.963 (inactive),0.133,-0.689 (inactive),0.637 (inactive),4.56 (inactive),-0.0189 (inactive),0.342,-0.0477,0.612,0.481,0.681
CC(C)(C)N1C(=O)[C@H]2[C@H]3[C@H](O)[C@H](O)CC(=NO[C@@H]4O[C@H](CO)[C@@H](O)[C@H](O)[C@H]4O)[C@H]3CC[C@H]2C1=O,0.492,0.15,-0.0244,-1.06,0.86,0.348,-1.43,0.585,-0.297,0.585 (inactive),0.0479,-2.05 (inactive),0.745 (inactive),-0.656 (inactive),-0.0093 (inactive),-0.132,0.179,0.462,0.0791,0.345
CCCNC(=O)OC[C@H]1O[C@H](CCON=C(C)CCN2CCCc3nc(C)c(C)cc32)C=C[C@@H]1Oc1ccc(OC)cc1,1.4,1.09,0.664,0.808,0.585,0.499,1.85,0.252,0.625,0.326 (inactive),0.146,-2.37 (inactive),-0.489 (inactive),2.72 (inactive),0.367 (inactive),0.668,0.0028,0.182,-0.0347,0.368
COC(=O)C1=C(C)N(Cc2ccccc2)[C@]23O[C@](C(=O)OC)(C(=O)N2[C@@H]1c1ccccc1)C(C(=O)OC)=C3C(=O)OC,0.686,0.653,0.0309,0.784,0.732,0.808,-0.489,1.09,-0.0964,-0.371 (inactive),0.256,-4.08 (inactive),-1.25 (inactive),1.92 (inactive),-1.61 (inactive),0.252,0.095,0.199,0.454,0.657
